The campaign covered roughly 290,000 compounds. About 3,000 (1%) were called active. For the sample, actives were picked, then their nearest neighbours and some compounds at random. A number with no mark means an inactive call. Rule as the data show it: active = inhibition mostly above about 36% (no sharp cut-off); inactive = mostly below about 34%.

This assay is described as follows: NOD1 signaling inhibitors, primary screen, cell-based, luminescence, uHTS (AID 1578).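 Also: HEK-293T reporter cells stimulated with the NOD1 agonist gamma-tri-DAP.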 As to conditions: NOD1-driven NF-kB luciferase reporter cells, at 4 µM, hits give high values. (In a reporter assay the amount or activity of a reporter protein is the signal.)
As for `CCC(=NCCCn1ccnc1)c1c(O)n(-c2ccc(OC)cc2)c(=O)[nH]c1=O`, the inhibition – broadly, the relative decrease from the control value, in per cent – was -8.6%.
The result for `CC1(C)C[C@H]2C=C(C=O)[C@]3(C=O)C[C@]3(C)[C@H]2C1` reads 106% (active); that for `O=C(c1ccco1)c1cn(Cc2ccccc2Cl)c2ccccc12`, 19.5%; that for `CN1CC(C(=O)c2ccc(Cl)cc2)C(c2ccccc2F)C1` (stereo not given), -15.7%.
The result for `O=[N+]([O-])c1ccc(NC2CCCC2)c2ccncc12` reads 40.7%; that for `CC(C)[C@]12O[C@H]1[C@@H]1O[C@]13[C@]1(O[C@H]1C[C@H]1C4=C(CC[C@@]13C)C(=O)OC4)[C@@H]2O`, 107% (active).
In the case of `C=C(CO)CC1CC(O)[C@]2(C)OC3CC4OC5C[C@]6(C)O[C@]7(C)CCC8OC9C[C@]%10(C)OC%11C(C)=CC(=O)OC%11CC%10OC9C[C@@H](C)C8OC7CC6O[C@]5(C)C/C=C\C4OC3CC2O1` (stereo not given in full) it was -6.2%.
In the case of `CCc1ccccc1NC(=O)N1C[C@H]2C[C@@H](C1)c1cccc(=O)n1C2`, the inhibition is 54.5% (active).
In the case of `CC12CC[C@H]3[C@@H](CCC4(O)C[C@H](O)CCC34/C=N/NC(=O)Cc3ccccc3)C1(O)CCC2C1=CC(=O)OC1` (stereo not given in full) it was -7%.
The result for `COCc1cc(OC(=O)N(C)C)nc2c1c(C)nn2C` reads -6.7%; that for `O=c1cccc2n1CC1CC2CN(Cc2c(F)cccc2Cl)C1` (stereo not given), -7.2%.
As to `CC12CC[C@H]3[C@@H](CCC4(O)C[C@H](O)CCC34/C=N/NC(=O)c3ccccc3F)C1(O)CCC2C1=CC(=O)OC1` (stereo not given in full), the inhibition is -9.8%.
The result for `O=C(Nc1cccc(C(F)(F)F)c1)c1cccn(Cc2ccc3c(c2)OC(F)(F)O3)c1=O` reads 35.6%.
In the case of `O=C(Nc1ccc(Cl)cc1C(=O)c1ccccc1)c1ccc(Br)o1` it was 37.5%; in that of `CC(C)(C)c1cc([N+](=O)[O-])cc(C(C)(C)C)c1O`, 67.8% (active); in that of `COc1ccccc1[As](=O)(O)CC(O)COc1ccc(Cl)cc1Cl` (stereo not given), -11%.
In the case of `Cc1ccc(CN(Cc2ccccc2)C(=S)NCC(=O)N2CCC3(CC2)OCCO3)o1` it was -33.5%; in that of `O=[N+]([O-])c1ccc(NC2CCN(Cc3ccccc3)CC2)c2ccncc12`, -6.9%.
`CC12CC[C@H]3[C@@H](CCC4(O)C[C@H](O)CCC34/C=N/NC(=O)c3ccc(O)cc3)C1(O)CCC2C1=CC(=O)OC1` (stereo not given in full): the inhibition is -7.5%.
In the case of `C/C(=N\N1CCCCCC1)c1c(O)n(C)c(=O)n(C)c1=O` it was -4.6%.
In the case of `Cc1ccc2c(c1)CCCN2N=O`, the inhibition is -27.4%.
In the case of `CC/C(=N\NC(=O)c1ccccc1)c1c(O)n(Cc2ccccc2)c(=O)[nH]c1=O` it was 12.5%; in that of `O=C(Cc1ccccc1)N1CCN(Cc2cccc(Br)c2)CC1`, 0.2%; in that of `Cc1[nH]c2ccccc2c1C(=O)C(=O)N1CCC2(CC1)OCCO2`, -23.7%.
The result for `Cc1cc(C=C2C(=O)NC(=S)NC2=O)c(C)n1-c1ccc2c(c1)OCO2` reads 104% (active); that for `CC(C)(C)C(=O)c1cn(CC(=O)NCc2ccco2)c2ccccc12`, -39.1%; that for `S=C(NCCc1ccccc1)NCCc1cnc[nH]1`, 0.7%.
In the case of `CN1CCN(Cc2cc(C(C)(C)C)c(O)c(C(C)(C)C)c2)CC1` it was 16.1%.
Turning to `O=C(Nc1ccncc1)c1cccn(Cc2ccccc2)c1=O`, the inhibition was 33.5% (active).
In the case of `Cc1cccc(N2C(=O)NC(=O)C3(Cc4cc(C)ccc4N(C)C3)C2=O)c1` (stereo not given) it was 11%; in that of `O=c1c2ccccc2nc(-c2ccccc2)n1-c1ccccc1O`, -8.3%.
The result for `c1ccc2c(c1)CNc1ccccc1O2` reads -9%.
As to `O=C1CC(c2ccccc2)CC(O)=C1C=NCCN1CCN(C(=O)Cc2ccccc2)CC1` (stereo not given), the inhibition was 8.5%.
For the compound `O=C1CN(C(=O)CN2CCCCC2)C(c2ccccc2)c2cc(Br)ccc2N1` (stereo not given), the inhibition was -24.1%.
In the case of `O=C(CN1CC(c2ccccc2)CC1=O)Nc1ccc(F)cc1` (stereo not given) it was -14.5%; in that of `O=c1[nH]c(=O)n(-c2ccccc2)c(O)c1N=Nc1ccc(Br)cc1`, 60.1% (active).
The result for `CC(C)=CCc1c(O)cc2c(c1O)C(=O)CC(c1ccc(O)cc1)O2` (stereo not given) reads 5.8%.
The result for `O=C(COc1ccccc1)NCCc1cnc[nH]1` reads 3.5%; that for `Cc1cc(/C=C2\C(=O)NC(=O)N(C)C2=O)c(C)n1-c1ccc2c(c1)OCO2`, -6.1%.
Turning to `COc1ccc(Cl)cc1C(=O)C1CCCN(Cc2cnc(C)s2)C1` (stereo not given), the inhibition is -27.2%.
The result for `CC1CCC(C(C)C)C(OC(=O)COC(=O)c2ccccc2N)C1` (stereo not given) reads 79.2% (active); that for `CC(C)c1oc(=O)cc2c1[C@@H](O)[C@H]1OC(=O)[C@@]3(C)CC[C@@H](O)[C@@]2(C)C13` (stereo not given in full), -5.4%; that for `CN1CCN(/N=C/c2c[nH]c3ccccc23)CC1`, -2.1%.
As for `COc1ccccc1OCCCn1cc(C(=O)c2ccco2)c2ccccc21`, the inhibition is 3.3%.
In the case of `O=C(C1CCCN(S(=O)(=O)c2cccc3nsnc23)C1)N1CCC2(CC1)OCCO2` (stereo not given) it was -9.3%.
For `O=C(CCCc1ccccc1)NCCc1cnc[nH]1`, the inhibition is -15.9%.
On to `C=C(C=O)C[C@@H]1C[C@H](O)C2OC3C[C@]4(C)OC5/C=C\CC6OC7C(CC=CCC6OC5CCCC4OC3CC2O1)OC1CC2OC3CC(=O)OC3C[C@@H](C)C[C@@]2(C)OC1C[C@@H]7C` (stereo not given in full), for which the inhibition is 76% (active).
The result for `Cc1c(P(=S)(c2ccccc2)c2ccccc2)[n+]2ccccc2n1C` reads -18.7%.
Consider `O=c1cccc2n1CC1CC2CN(Cc2cccc(Cl)c2Cl)C1` (stereo not given), for which the inhibition was 63.8% (active).
In the case of `CC(C)Sc1nnc([C@@H](N)Cc2c[nH]c3ccccc23)o1` it was -2.5%; in that of `CC(C)(C)NC(=S)/N=C(\N)N[N+](=O)[O-]`, -21.7%; in that of `O=[N+]([O-])c1ccc(N2CCCNCC2)c2ncccc12`, -0.2%.
With `CC12CC[C@H]3[C@@H](CCC4(O)C[C@H](O)CCC34/C=N/NC(=O)c3ccccc3O)C1(O)CCC2C1=CC(=O)OC1` (stereo not given in full), the inhibition was 4.5%.
With `C=C(CC1CC(O)[C@]2(C)OC3CC4OC5C[C@]6(C)O[C@]7(C)CCC8OC9C[C@]%10(C)OC%11C(C)=CC(=O)OC%11CC%10OC9C[C@@H](C)C8OC7CC6O[C@]5(C)C/C=C\C4OC3CC2O1)C(=O)O` (stereo not given in full), the inhibition was -18.2%.
Regarding `O=C(NCc1ccccc1)c1cccn(Cc2ccccc2)c1=O`, the inhibition is 2.3%.

The record behind these values is PubChem BioAssay AID1578 (Sanford-Burnham Center for Chemical Genomics, 2009).
